Only some compounds are listed: those with a hit (about 4.1% of all), similar ones and a draw of the others.
DAX1 inh-1 = DAX1 (NR0B1) inhibitors, primary screen, cell-based, HEK293, Gal4-DAX1, luciferase luminescence; Nuclear receptor subfamily 0 group B member 1 (Homo sapiens), P51843; HEK293 Gal4-DAX1 luciferase reporter; inhibition, % at 6.75 µM; 340,000 compounds, 0.99% hits; AID 504766, 2011;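 active = inhibition above the mean over all tested compounds plus 3 SD, cut at about 4.2% in these data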;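 note: inhibition shows as a rise in luminescence from relieved DAX1 repression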
Target sequence (P51843 207-470 limits assumed): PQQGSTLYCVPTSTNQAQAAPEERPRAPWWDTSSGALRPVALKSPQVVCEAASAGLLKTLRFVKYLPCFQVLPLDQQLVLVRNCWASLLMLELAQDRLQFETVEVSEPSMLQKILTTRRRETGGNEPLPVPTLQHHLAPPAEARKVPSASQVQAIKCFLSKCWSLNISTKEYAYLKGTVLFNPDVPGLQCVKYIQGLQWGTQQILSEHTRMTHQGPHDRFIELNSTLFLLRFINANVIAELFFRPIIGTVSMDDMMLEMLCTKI
DAX1 inh-2 = DAX1 (NR0B1) inhibitors on StAR promoter, primary screen, cell-based, luminescence, SF-1 (NR5A1), full-length DAX-1. HEK293T StAR-luciferase reporter, SF-1/DAX-1 repression relief. inhibition, % at 6.8 µM. 370,000 compounds, 1.1% hits;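 active = inhibition above the mean over all tested compounds plus 3 SD, cut at about 3.6% in these data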;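 note: higher inhibition means more luminescence from relief of DAX-1 repression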
ssDAF12 agonist = S. stercoralis DAF-12 nuclear receptor activators, primary screen, cell-based, luminescence, HEK293, GRIP1 co-expression, lit1-tk-luc. Nuclear hormone receptor DAF-12 (Strongyloides stercoralis). HEK293 ssDAF-12/GRIP1 lit1-tk-luc reporter; % of 3 µM dafachronic acid response. activation, % at 6.8 µM. 370,000 compounds, 1% hits. AID 652126, 2013;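 active = activation above the mean over all tested compounds plus 3 SD, cut at about 0.9% in these data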
hgDAF12 agonist = H. glycines DAF-12 receptor agonists, primary screen, cell-based, luminescence, HEK293, GAL4 fusion, UAS-luciferase | activation, % at 6.8 µM | AID 687014, 2013 | HEK293 GAL4-hgDAF12 UAS-luciferase reporter, agonist luminescence; normalized to butyrate control | Nuclear hormone receptor DAF-12 (Heterodera glycines), GAL4 fusion | 370,000 compounds, 1.8% hits;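 active = activation above a cutoff set at the mean of all screened compounds plus 3 SD, cut at about 10% in these data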
hcDAF-12 act = H. contortus DAF-12 nuclear receptor activators, primary screen, cell-based, luminescence, HEK293, lit1-tk-luc reporter. HEK293 hcDAF-12 lit1-tk-luc reporter; 0% DMSO, 100% Δ7-dafachronic acid. activation, % at 6.8 µM. 370,000 compounds, 1.4% hits;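 active = activation above the mean of all tested compounds plus 3 SD, cut at about 5.5% in these data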
Large screens that a line does not name were inactive.

COc1ccc2cc(-c3cccc4[nH]cc(C)c34)ccc2c1	ssDAF12 agonist 1.5 (no result: DAX1 inh-1)
CCOc1ccc2nc(NS(=O)(=O)Cc3ccccc3)sc2c1	DAX1 inh-1 10
Cc1ccc(C)c(NC(=S)Nc2ncccc2C)c1	hgDAF12 agonist 12
CC1CCCCN1C(=O)COC(=O)c1ccc(N2CCCC2=O)cc1 (stereo not given)	none
COc1cccc(/C=C2\CCC(C3CCCC3)C2=O)c1OC (stereo not given)	hgDAF12 agonist 13
Cc1cc2nc(-c3ccc(SCC(=O)Nc4nccs4)nc3)[nH]c2cc1C	none
CCOc1ccc(/C=C2\SC(=S)N(N3C(=O)C4CC4C3=O)C2=O)cc1 (stereo not given)	hcDAF-12 act 5.7
C[C@H]1[C@@H](NC(=O)c2ccc(O)cc2)CC[C@@]23CCCN2C(=O)CCC[C@@H]13	none (no result: DAX1 inh-1, DAX1 inh-2)
COc1ccc(-c2nnc(SCC(=O)N/N=C(\C)c3ccc(-c4ccccc4)cc3)n2-c2ccc(C)cc2)cc1	none (no result: DAX1 inh-1)
Cc1ccc2nc(-c3ccco3)c(Cc3ccsc3)n2c1	none (no result: DAX1 inh-1)
Cc1cc([N+](=O)[O-])ccc1NC(=O)/C=C/c1cccs1	hgDAF12 agonist 12
CCN(CC)C(=O)Oc1ccc2cc(Br)ccc2c1	hcDAF-12 act 6.3
COC(=O)[C@]12C[C@H](CC(=O)N3CCSCC3)C(=O)N(Cc3cccc4ccccc34)C1=C[C@H](C(C)C)O[C@@H]2C1CC1	none (no result: DAX1 inh-1)
COC(=O)C(Cc1c[nH]c2ccccc12)NC(=O)C(=O)c1c[nH]c2ccccc12 (stereo not given)	hcDAF-12 act 5.9
NS(=O)(=O)c1ccc(NC(=O)CSC2CCCCC2)cc1	none
Cc1cc(N)n2ncc(-c3ccc(F)cc3)c2n1	none
NC(=O)COc1ccccc1	ssDAF12 agonist 1.2
O=C1c2cccc3cccc(c23)C(=O)C1(O)O	hcDAF-12 act 5.8
Nc1nc2c(ncn2[C@@H]2O[C@H](C(=O)N[C@H](Cc3ccccc3)C(=O)NC3CCCCC3)[C@@H](O)[C@H]2O)c(=O)[nH]1	none (no result: DAX1 inh-1)
C[C@H]1[C@@H](OC(=O)Nc2ccc(Br)cc2)CC[C@@]23CCCN2C(=O)CCC[C@@H]13	none (no result: DAX1 inh-1, DAX1 inh-2)
CN(C)C(=O)C(=O)c1c(-c2ccccc2)cc2ccccn12	none
CC(=O)Oc1oc(-c2ccccc2)nc1C=Nc1ccccc1	none
COc1ccc(CNC(=O)Cn2cc3c(n2)CCCCC3)cc1	DAX1 inh-1 5.7
O=C(c1ccc([N+](=O)[O-])o1)N1CCc2ccccc21	none
COc1ccc(Nc2nc(C)c3ccccc3n2)cc1	ssDAF12 agonist 1.1, hcDAF-12 act 6.5
O=C(N/N=C/c1cccs1)c1cc(-c2cccc3ccccc23)n[nH]1	hgDAF12 agonist 11
C#CCNC(=O)C[C@H]1C[C@@]2(C(=O)OC)C(=C[C@H](COCc3ccccc3)O[C@@H]2C)N(Cc2ccco2)C1=O	none (no result: DAX1 inh-1)
Cc1c(Cl)cccc1NC(=O)CSc1sc2c(O)cc(=O)[nH]c2c1C#N	DAX1 inh-1 4.4
C[C@H]1[C@H](c2ccccc2)Oc2cccc(NCCc3ccccc3)c2S(=O)(=O)N1Cc1cccc(F)c1	none (no result: DAX1 inh-1)
CC(=O)OCCCN1CCC2(CCC(c3ccccc3)CC2)C1=O (stereo not given)	none (no result: DAX1 inh-1)
COc1ccc(Cl)cc1C(=O)Nc1ccncc1	none
Clc1ccccc1-c1nc2ccccc2[nH]1	none
Cc1ccc(NC(=O)c2sc3nc(CCl)[nH]c(=O)c3c2C)c(C)c1	DAX1 inh-2 3.7
O=c1[nH]c2ccccc2c(O)c1Cc1ccccc1	DAX1 inh-1 4.7
COc1ccc(C2CC(=O)C(c3cccc(OC)c3)=CN2Cc2ccccc2)cc1 (stereo not given)	none (no result: DAX1 inh-1)
COC(=O)c1ccc2nc(-c3ccc(F)cc3)c(Cc3cccc(F)c3)n2c1	none (no result: DAX1 inh-1)
CC(Cc1cccs1)NC(=O)c1cccs1 (stereo not given)	none
Cc1ccc(NC(=O)C2CC(=O)Nc3nncn32)cc1 (stereo not given)	ssDAF12 agonist 8.3
O=C(N/N=C1\CCc2ccccc21)c1ccncc1	none
Cc1cccc(/C=N/NC(=O)c2ccc3c(c2)OCCO3)c1O	ssDAF12 agonist 1.1
O=C1c2ccccc2C(c2nnnn2-c2ccc3c(c2)OCCO3)N1CCCn1ccnc1 (stereo not given)	DAX1 inh-2 3.9 (no result: DAX1 inh-1)
Cc1cccc(C2=NN(c3ccccc3)[C@@H](C(=O)N3CCOC3=O)[C@@H]2C)c1	DAX1 inh-2 3.7
Nc1nnc(-c2ccc(F)cc2)s1	none
CC(C)C(=O)N/N=C/c1ccc(OCc2ccccc2)cc1	none
COc1ccc(/C=N/NC(=O)c2c(C)nnn2-c2nonc2N)cc1OC	DAX1 inh-1 5.8
CCC(=O)N(Cc1ccccc1)c1ccccc1C(=O)Nc1cc(OC)ccc1OC	none (no result: DAX1 inh-1)
Cc1ccc(NC(=O)C2C3CCCCC32)cc1[N+](=O)[O-] (stereo not given)	none
CCCc1cc(C(=O)NCc2cccs2)no1	ssDAF12 agonist 2.0
O=C(COC(=O)c1ccc(F)cc1F)Nc1cccc(S(=O)(=O)N2CCOCC2)c1	DAX1 inh-2 3.6
Cc1cc(NC(=O)Nc2ccc3c(ccn3C)c2)sn1	hgDAF12 agonist 11
COc1ccc(/C=C2\CCC(C3CCCC3)C2=O)c(OC)c1OC (stereo not given)	none
CC(=O)C(C)Oc1ccc2c3c(c(=O)oc2c1)CCCCC3 (stereo not given)	hgDAF12 agonist 11
COc1cccc(NC(=O)C(=O)NCCCN2CCCC2=O)c1	DAX1 inh-2 3.8
CCOC(=O)CNc1c(-c2ccccc2)nc2ccc(Cl)cn12	none
CC(=O)OCCCN(C)CC/C=C1/c2ccccc2CSc2ccccc21	ssDAF12 agonist 1.0
COc1ccc(NC(=O)/C(C#N)=C/c2ccc[nH]2)c(OC)c1	hcDAF-12 act 6.5
CN(C)c1cccc(/C=C2\CC3(OC(=O)c4ccc(F)cc4)CCCN2C3)c1 (stereo not given)	none (no result: DAX1 inh-1)
CCOCCCNC(=O)c1cc2c(-c3ccc(Cl)cc3)nn(C)c2s1	none
Cc1[nH]c2ccccc2c1/C=N\NC(=O)CNc1ccc2c(c1)OCO2	none
O=C(Cc1ccccc1[N+](=O)[O-])NCc1ccc(Cl)cc1	ssDAF12 agonist 1.2
O=C1C[C@@H](c2ccccc2)N=C2N(CC3CC3)C/C(=C/c3ccccc3)N12	none (no result: DAX1 inh-1)
